Assay outcomes (PubChem)
PME-1 inh: PME-1 (human) inhibition; recombinant PME-1, FP-Rh probe fluorescence polarization; inhibition, % at 5.9 µM; 0.53% of 320,000 active; AID 2130;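 active = inhibition above the campaign mean of all compounds plus 3 SD, cut at about 26% in these data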;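 also: competitive labeling of PME-1 active site by serine hydrolase directed probe; 0% = PME-1 with DMSO and 100% = wells lacking PME-1 enzyme; inhibitors block probe labeling so polarization falls and inhibition rises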
SIAE inh: blocks human sialic acid acetylesterase. SIAE FP-Rh probe binding, fluorescence polarization. inhibition, % at 9.66 µM. Q9HAT2. 0.69% of 370,000 active;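 active = inhibition above a cutoff: mean of compounds within the control limits plus 3 SD of those, cut at about 17% in these data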;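 also: 0% = plate median of compound wells and 100% = probe without SIAE protein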
Fam108B inh: counter-screen for RBBP9 inhibitors: inhibitors of mouse Fam108B; recombinant Fam108B, FP-Rh probe fluorescence polarization; inhibition, % at 9.51 µM; 0.33% of 300,000 active; AID 1947;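 active = inhibition above the screen mean inhibition plus 3 SD, computed separately per campaign, cut at about 18% in these data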;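 also: inhibitors lower polarization as less probe binds the enzyme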
PAD4 inh: PAD4 (human) enzyme inhibition; recombinant PAD4, RCA probe fluorescence polarization; Q9UM07; 0.41% of 330,000 active; inhibition, % at 6.36 µM;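 active = percent inhibition above a cutoff equal to the mean of all tested compounds plus 3 SD, cut at about 15% in these data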;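 also: 0% = PAD4 with RCA probe and DMSO and 100% = probe without PAD4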
TCR-CD3 inh: human TCR-CD3 binding inhibition; AID 651800; inhibition, % at 9.4 µM; TAMRA-labeled TCR probe fluorescence, biochemical; 0.37% of 360,000 active;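 also: recombinant mutant TCR 2C K166C tagged with TAMRA read by polarization; 0% = receptor in buffer alone and 100% = receptor with positive control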
PRMT1 inh: PRMT1 (human) inhibition, primary screen | Q99873 | recombinant PRMT1, activity-based probe fluorescence polarization | inhibition, % at 2.79 µM | 1.3% of 370,000 active;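 active = inhibition above about 21% made by adding two undisclosed values, limit read from the data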
Target sequence (Q99873 whole entry, looked up): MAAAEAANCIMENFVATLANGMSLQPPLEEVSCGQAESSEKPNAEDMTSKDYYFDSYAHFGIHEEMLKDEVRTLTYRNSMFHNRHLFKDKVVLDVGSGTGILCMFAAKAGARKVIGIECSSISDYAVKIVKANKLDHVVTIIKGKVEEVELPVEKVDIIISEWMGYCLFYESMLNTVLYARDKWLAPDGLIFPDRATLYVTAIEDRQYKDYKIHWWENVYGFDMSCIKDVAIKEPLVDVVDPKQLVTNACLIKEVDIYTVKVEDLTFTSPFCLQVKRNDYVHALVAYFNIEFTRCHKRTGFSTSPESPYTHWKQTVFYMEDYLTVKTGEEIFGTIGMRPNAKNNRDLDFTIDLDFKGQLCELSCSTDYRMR
Fam108b confirm: Fam108b (mouse) hydrolase inhibition, confirmation assay; shares compounds with Fam108B inh; recombinant Fam108b, FP-Rh probe fluorescence polarization; inhibition, % at 9.51 µM; 44% of 930 active; AID 1978;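 active = inhibition above a limit from the primary screen, the mean over all compounds plus 3 SD, cut at about 19% in these data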;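 also: 0% = median of active Fam108b wells and 100% = catalytically dead S170A mutant; inhibitors free the probe so polarization falls as inhibition rises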
Fam108b ABPP HTS: mouse ABHD17B inhibition; shares compounds with Fam108B inh; recombinant Fam108b, gel-based ABPP, fluorophosphonate probe; inhibition, % at 20 µM; 44% of 260 active; AID 588649; in the data active = inhibition above about 40%
PAD4 FP conf: PAD4 (human) inhibition, confirmed. shares compounds with PAD4 inh. recombinant PAD4, RCA probe fluorescence polarization. inhibition, % at 6.36 µM. 28% of 1,200 active;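 active = mean inhibition across replicates above the hit cutoff set by the earlier primary screen, cut at about 15% in these data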;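 also: inhibitors block active-site labeling by the probe so polarization falls; 0% = PAD4 with probe and DMSO and 100% = probe without PAD4 enzyme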
BSA probe FL: interferes with TAMRA-BSA probe, flagging TCR-CD3 hits | shares compounds with TCR-CD3 inh | TAMRA-labeled BSA probe fluorescence counterscreen | inhibition, % at 9.4 µM | 10% of 1,200 active; in the data active = inhibition above about 23%;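 also: 0% = buffer low control and 100% = reference high control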
TCR-CD3 conf: confirmation of human TCR-CD3 interaction inhibitors. inhibition, % at 9.4 µM. shares compounds with TCR-CD3 inh. 48% of 1,200 active. AID 652036. TAMRA-labeled TCR probe fluorescence binding assay
PRMT1 inh conf: PRMT1 (human) inhibition, FP confirmation | shares compounds with PRMT1 inh | recombinant His-PRMT1, activity-based probe fluorescence polarization | inhibition, % at 2.79 µM | 42% of 3,300 active;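 active = mean inhibition across replicates above the hit cutoff derived for the earlier primary screen, cut at about 22% in these data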
SIAE inh conf: confirmation of human SIAE inhibitors; shares compounds with SIAE inh; SIAE FP-Rh activity-based probe, fluorescence polarization; inhibition, % at 9.66 µM; 13% of 2,300 active; AID 1117263;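 active = mean inhibition of the replicates above the hit cutoff set in the primary screen, cut at about 17% in these data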;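 also: 0% = SIAE with DMSO and probe and 100% = probe without SIAE; inhibitors lower polarization as more probe stays unbound to SIAE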
Active calls of the source: *; . = not tested or not shown; ! = not active in a repeat. In the library only some 2.6% were active in any assay of this set; here they are far more common. Rule as the data show it, unless noted: active = inhibition above about 19%; inactive = the rest.

SMILES	PME-1 inh	SIAE inh	Fam108B inh	PAD4 inh	TCR-CD3 inh	PRMT1 inh	Fam108b confirm	PAD4 FP conf	others
CC(C)C[C@H]1C(=O)N2CCCC2[C@]2(O)O[C@](NC(=O)[C@@H]3C=C4c5cccc6[nH]cc(c56)CC4N(C)C3)(C(C)C)C(=O)N12 (stereo not given in full)	12	.	19*	18*	.	.	17	.
NC(Cc1cc(O)c(O)cc1O)C(=O)O (stereo not given)	38*	.	80*	-20	.	.	101*	.	Fam108b ABPP HTS=50*
COC(=O)C1=C(c2c(C)noc2C)C[C@@H]2CC[C@H]1N2C(=O)NCc1ccc(F)cc1	1	0	.	-1	1	2	.	.
COC(=O)c1nc(-c2ccc3c(n2)C(=O)C(N)=C(OC)C3=O)c(N)c(-c2ccc(OC)c(OC)c2O)c1C	66*	-24	49*	-9	5	5	63*	.	Fam108b ABPP HTS=0
O=C1CC[C@@]2(O)[C@H]3Cc4ccc(O)c5c4[C@@]2(CCN3CC2CC2)C1O5 (stereo not given in full)	.	2	.	.	-10	-4	.	.
CCC(NC(=O)OCc1ccccc1)P(=O)(Oc1ccccc1)Oc1ccccc1 (stereo not given)	.	-3	.	.	.	0	.	.
CN(C)[C@@H]1C(=O)C(C(N)=O)=C(O)[C@@]2(O)C(=O)C3=C(O)c4c(O)cccc4[C@@](C)(O)[C@H]3[C@H](O)[C@@H]12	-6	10	59*	-4	45*	61*	67*!	.	Fam108b ABPP HTS=0;BSA probe FL=6;TCR-CD3 conf=27*
NC(Cc1nc2ccccc2[nH]1)c1ccc(Cl)cc1 (stereo not given)	-14	-10	-2	2	-3	2	.	.
CCN1/C(=C\C=C\C2=[N+](CC)c3ccccc3C2(C)C)C(C)(C)c2ccccc21	-243	.	-373	145*	.	.	.	101*
COc1cc2c(cc1OC)-c1c(OC)c(OC)cc3c1C(C2)N(C)CC3 (stereo not given)	2	3	0	47*	-8	0	.	26*
N[C@@H](CCl)C(=O)O	-5	-4	3	5	-4	1	.	.
O=C(c1ccc2nc(-c3ccco3)c(-c3ccco3)nc2c1)N1CCC2(CC1)OCCO2	-6	.	23*	38*	.	.	9	-5
O=c1[nH]c2ccccc2n1CCCN1CCC(n2c(=O)[nH]c3cc(Cl)ccc32)CC1	-1	2	19*	6	-4	2	-4	.
CC(=O)c1ccc2c(c1)C1C(Cl)C(Sc3ccccc3[N+](=O)[O-])CC1C(C(=O)O)N2 (stereo not given)	31*	21*	56*	-3	28*	49*	5	.	BSA probe FL=-2;TCR-CD3 conf=17;PRMT1 inh conf=23*;SIAE inh conf=8
O=C(O)c1cccc2c1NC(C(=O)O)C1CC(Sc3ccccc3[N+](=O)[O-])C(Cl)C21 (stereo not given)	18	61*	75*	4	37*	81*	54*	.	Fam108b ABPP HTS=0
COc1cc(C(c2c(C)[nH]n(-c3ccccc3)c2=O)c2c(C)[nH]n(-c3ccccc3)c2=O)cc(OC)c1OC	6	8	-1	69*	3	1	.	4
[N-]=[N+]=NCCN1CCC(O)CCC1=O (stereo not given)	2	4	5	1	-5	0	.	.
CCOP(=O)(OCC)C(NC(=O)c1ccccc1)C(Cl)(Cl)Cl (stereo not given)	3	3	1	-5	0	0	.	.
COc1ccc(C2=NS(=O)(=O)N(C)C(C(=O)N3CCC4(CC3)OCCO4)=C2)cc1OC	3	-9	-3	-6	0	-2	.	.
CCN(CC)c1ccc(N=Cc2c(O)n(-c3ccccc3)c(=O)[nH]c2=O)cc1	0	9	0	18*	6	25*	.	4
Nc1c(C(=O)NCCCc2ccccc2)c2nc3ccccc3nc2n1Cc1cccs1	2	4	34*	-13	-7	1	21*	.
O=C(N/N=C/c1c(O)n(Cc2ccccc2)c(=O)[nH]c1=O)c1ccccc1O	1	28*	21*	-7	74*	2	42*	.	Fam108b ABPP HTS=0;SIAE inh conf=5
COc1ccc(C=C2C(=O)N(C)C(=O)N(C)C2=O)cc1CSc1ccccn1	-1	1	-1	-4	-3	17	.	.
CCCCn1c(NC(=O)c2ccco2)c(C(=O)OCC)c2nc3ccccc3nc21	19	-4	49*	55*	-5	41*	49*	14	Fam108b ABPP HTS=35;PRMT1 inh conf=8
CC(C)C(NC(=O)OCc1ccccc1)P(=O)(Oc1ccccc1)Oc1ccccc1 (stereo not given)	.	6	.	.	.	3	.	.
SMILES	PME-1 inh	SIAE inh	Fam108B inh	PAD4 inh	TCR-CD3 inh	PRMT1 inh	Fam108b confirm	PAD4 FP conf	others
CN1C(=O)C(=Cc2ccccc2OCCOc2ccc([N+](=O)[O-])cc2)C(=O)N(C)C1=O	1	0	3	-3	-3	9	.	.
COc1cc(O)c2c(c1)/C=C/C[C@H](O)[C@H](O)[C@@H](O)/C=C/C[C@H](C)OC2=O	.	8	.	.	.	2	.	.
O=C(O)c1cc2ccccc2n1C1CCN(Cc2ccccc2)CC1	.	4	.	.	.	-1	.	.
C=CCn1c(O)c(C(C)=Nc2ccc(N(CC)CC)cc2)c(=O)[nH]c1=O	3	2	0	19*	2	19	.	-7
CCN(C)C(C)Cc1cccc(C(F)(F)F)c1 (stereo not given)	.	6	.	.	-11	-4	.	.
COC(=O)C1=C(c2ccc(C(C)=O)cc2)C[C@@H]2CC[C@H]1N2C(=O)NCc1ccc2c(c1)OCO2	-4	0	.	-3	0	0	.	.
Fc1cccc(F)c1-c1nc(-c2ccc(Cl)cc2)no1	-2	-8	0	1	-6	9	.	.
CC(C)[C@H]1C(=O)N2CCC[C@H]2[C@]2(O)O[C@](NC(=O)[C@@H]3C=C4c5cccc6[nH]cc(c56)C[C@H]4N(C)C3)(C(C)C)C(=O)N12	9	.	17	29*	.	.	.	2
COc1cc2c(cc1OC)-c1c3c(cc4c1[C@@H](C2)N(C)CC4)OCO3	0	6	3	57*	3	-2	.	-9
